# PubChem BioAssay (EPA / NIEHS)
# Active and inactive are the calls of the source. The calls were made as follows: active = hit-call score of the fitted dose curve at least 0.9, where 1 is the maximum; inactive = score below 0.9.
# Assay: ATG_FoxO_CIS: Attagene CIS-FACTORIAL HepG2 Assay for human Forkhead box O (FoxO) (AID 2282943)
# Conditions: HepG2 Attagene cis-reporter, FoxO element, mRNA; actives raise or lower the signal
# Procedure: ATG_CIS is a cell-based, multiplexed-readout assay that uses HepG2, a human liver cell line, with measurements taken at 24 hours after chemical dosing in a 24-well plate.ATG_FoxO_CIS is one of 52 assay component(s) measured or calculated from the ATG_CIS assay. It is designed to make measurements of mRNA induction, a form of inducible reporter, as detected with fluorescence intensity signals by Reverse transcription polymerase chain reaction (RT-PCR) and Capillary electrophoresis technology.Data from the assay component ATG_FoxO_CIS was analyzed into 1 assay endpoint. This assay endpoint, ATG_FoxO_CIS, was analyzed with bidirectional fitting relative to DMSO as the negative control and baseline of activity. Using a type of inducible reporter, measures of mRNA for gain or loss-of-signal activity can be used to understand the reporter gene at the transcription factor-level as they relate to the gene FOXO1 and FOXO3. Furthermore, this assay endpoint can be referred to as a primary readout, because this assay has produced multiple assay endpoints where this one serves a reporter gene function. To generalize the intended target to other relatable targets, this assay endpoint is annotated to the dna binding intended target family, where the subfamily is forkhead box protein.
# Human liver HepG2 cells are transiently transfected with multiple reporter transcription units (MRTUs) in 6-well plates using FuGene 6 reagent (Roche; 3 ml FuGene/1 mg DNA). The MRTU constructs are regulated by a cis-regulating element (promoter). […] A major difference between the CIS and TRANS system is that in CIS activities of endogenous TFs are measured, whereas the TRANS assay evaluates changes in activities of exogenous, chimeric NR-Gal4 proteins. […] At the end of 24 hour incubation, total RNA was isolated using TriZol reagent (Invitrogen). The isolated RNA is then reverse-transcribed using oligo(dT) primer and Mo-MLV reverse transcriptase (Invitrogen) with DNAse I (Ambion) treatment for 30 min. The one-tenth of the produced cDNA was amplified by PCR using Taq DNA polymerase (Invitrogen) and two reporter sequence-specific primers. The PCR products were fluorescently labeled by primer extension with 6-arboxyfluorescein (6-FAM) 5'-labeled reporter sequence-specific primer (2 min at 95 C, 20 s at 68 C and 10 min at 72 C) and these products were digested with 5U of HpaI (New England Biolabs) for 2h at 37 C. The fragments were purified using Qiaquick PCR columns (Qiagen), analyzed on an ABI 3130xL genetic analyzer (Applied Biosystems) with peak positions identified by using a set of X-rhodamine (ROX)-labeled MapMarker1000 molecular weight standards (BioVentures). The raw capillary electrophoresis data was processed using Attagraph software (Attagene).
Compound,outcome,AC50
NCC(F)(F)C(F)(F)C(F)(F)C(F)(F)F,inactive,
CCCC(CCC)C(=O)O,inactive,
OC[C@H]1O[C@@](CO)(O[C@H]2O[C@H](CO)[C@@H](O)[C@H](O)[C@H]2O)[C@@H](O)[C@@H]1O,inactive,
CC(C)c1nnc2ccc(-c3ocnc3-c3cc(F)ccc3F)cn12,inactive,
NC(N)=O,inactive,
CCCCCCCCCCCCCCCCOS(=O)(=O)O,inactive,
CCn1nc(C)c2c1C(=O)NCC(c1ccc(O)cc1)=N2,inactive,
O=c1[nH]cnc2c1ncn2[C@H]1CC[C@@H](CO)O1,inactive,
Cc1cccc(O)c1C,inactive,
CCCCOC(=O)c1ccccc1,inactive,
CCCCCCCCCCCCCCO,inactive,
C[C@]12C=CC(=O)C=C1CC[C@H]1[C@@H]3C[C@@H](O)[C@](O)(C(=O)CO)[C@@]3(C)C[C@H](O)[C@@]12F,inactive,
FC(F)=C(F)C(F)(F)C(F)(F)C(F)(F)C(F)(F)C(F)(F)C(F)(F)F,inactive,
O=C(O)CO,inactive,
c1ccc(C(O[C@@H]2CCCN(CCc3ccc4c(c3)OCO4)C2)c2ccccc2)cc1,inactive,
COc1cc2c(c(OC)c1OC)-c1ccc(OC)c(=O)cc1[C@@H](NC(C)=O)CC2,inactive,
FC(F)(F)C(F)(F)C(F)(F)C(F)(F)C(F)(F)C(F)(F)I,inactive,
CC(C)CC(C)O (stereo not given),inactive,
O=C1CN(N=Cc2ccc([N+](=O)[O-])o2)C(=O)N1,inactive,
FC(F)(F)COC(OCC(F)(F)F)OCC(F)(F)F,inactive,

Compound,outcome,AC50
OCc1ccccc1,inactive,
CNC(C)=O,inactive,
O=S1(=O)CCCO1,inactive,
Cc1ncc([C@@H](CCCCCCc2ccc3c(n2)NCCC3)CC(=O)O)cn1,inactive,
O=C(O)c1cccc(C[C@@H]2COc3ccc(OCc4nc5cc(F)ccc5s4)cc3[C@@H]2O)c1,inactive,
O=S(=O)(O)CCC(F)(F)C(F)(F)C(F)(F)C(F)(F)C(F)(F)C(F)(F)F,inactive,
c1ccc2c(c1)-c1cccc3c1c-2cc1ccccc13,inactive,
FC(F)C(F)(F)COCC1CO1 (stereo not given),inactive,
OCc1c[nH]c2ccccc12,inactive,
COCc1nnc(-c2ccc[n+]([O-])c2)n1-c1c(Cl)c(Cl)cc2[nH]c(=O)c(=O)[nH]c12,inactive,
OC(O)(C(F)C(O)(O)C(F)(F)F)C(F)(F)F,inactive,
S=P(N1CC1)(N1CC1)N1CC1,inactive,
Nc1ccn([C@@H]2O[C@H](CO)[C@@H](O)[C@@H]2O)c(=O)n1,inactive,
CCN(CC)C(=S)SSC(=S)N(CC)CC,,152 µM (active)
CC(C)CCCCCCOC(=O)C1CCCCC1C(=O)OCCCCCCC(C)C (stereo not given),inactive,
CCCCCCCC1CCC(=O)O1 (stereo not given),inactive,
COS(C)(=O)=O,inactive,
C[C@@H](Oc1ccc(CNC(=O)c2cccnc2Oc2ccc3c(c2)OCO3)c(F)c1)C(=O)O,inactive,
Cn1cc[nH]c1=S,inactive,
NC(=O)N1c2ccccc2C=Cc2ccccc21,inactive,
